This is an account of results in PubChem BioAssay (Tox21).

The nature of assay [1]: qHTS assay to identify aromatase inhibitors - cell viability counter screen (AID 743084).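 Note: cells stimulated with testosterone during compound exposure; nearly all actives have a fitted effect of over 55% in size.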 For orientation: qHTS replaces the single test concentration by a dilution series.
Assay [2] is described as follows: qHTS assay to identify small molecule that activate the aryl hydrocarbon receptor (AhR) signaling pathway - cell viability counter screen (AID 743086).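 Note: HepG2 liver cells carrying the AhR DRE luciferase reporter; series mostly up to about 70 µM; nearly all actives have a fitted effect of over 45% in size.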 A digest of the protocol:
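HepG2-AhR-luc (HG2L7.5c1) cells, 4000/well, treated 24 h at 37 C with compound; viability measured as CellTiter-Fluor fluorescence after 30 min in the same wells as the luciferase read.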

The target in assay [3] is Peroxisome proliferator-activated receptor gamma (Homo sapiens) (UniProt P37231). In words: qHTS assay to identify small molecule agonists of the peroxisome proliferator-activated receptor gamma (PPARg) signaling pathway (AID 743094; active = well fitted activation curve with a large enough effect in the signal ratio in the repeat runs, not every such curve was filed as active; the % refers to the signal ratio). A digest of the protocol:
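GeneBLAzer PPARg UAS-bla HEK293H cells carrying a stably integrated beta-lactamase reporter were pre-incubated 5 h at 37C, then exposed to compounds in DMSO for 17 h at 37C; LiveBLAzer B/G FRET substrate was added for 1 h at room temperature and fluorescence read.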

For assay [4] the target is unchanged. In words: qHTS assay to identify small molecule antagonists of the peroxisome proliferator-activated receptor gamma (PPARg) signaling pathway (AID 743191; calls by dose curve; note: series mostly up to about 63 µM; nearly all actives have a fitted effect of over 30% in size). A digest of the protocol:
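GeneBLAzer PPARg UAS-bla HEK293H cells, 5 h post-plating, exposed to compounds 17 h at 37C. LiveBLAzer B/G FRET substrate added for 1 h at room temperature; beta-lactamase reporter read by fluorescence intensity.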

Assay [5] can be described thus: qHTS assay to identify small molecule antagonists of the peroxisome proliferator-activated receptor gamma (PPARg) signaling pathway - cell viability counter screen (AID 743194). Note: nearly all actives have a fitted effect of over 55% in size. As to conditions: Potency: co-treated with 50 nM rosiglitazone. The essentials:
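Cytotoxicity counter screen in PPARg-bla HEK293H cells, same wells as reporter assay. Compounds plus 50 nM rosiglitazone (final) for 17 h at 37 C, then viability read by CellTiter-Glo luminescence.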

A short description of assay [6]: qHTS assay for small molecule agonists of the antioxidant response element (ARE) signaling pathway - cell viability counter screen (AID 743203; calls by dose curve; note: nearly all actives have a fitted effect of over 55% in size; note: potency is the fitted concentration of half-maximal effect). The essentials: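 CellSensor ARE-bla HepG2 cells, 2,000 per well, rested 5 hrs at 37C/5% CO2, then exposed to compound in DMSO for 16 hrs; viability read as CellTiter-Glo luminescence after 30 min at room temperature, in the reporter wells.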

The nature of assay [7]: qHTS assay for small molecule activators of the heat shock response signaling pathway (AID 743210; active = well fitted activation curve with a large enough effect in the signal ratio in the repeat runs, with a control signal flat, not every such curve was filed as active; the % refers to the signal ratio;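 note: HeLa cells with beta-lactamase reporter driven by heat shock elements; series mostly up to about 63 µM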). The essentials: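 Quantitative high-throughput format using an engineered HeLa line in which heat shock response elements drive beta-lactamase; after 5 h with compound, cells received a B/G FRET substrate and fluorescence was read.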
Assay [8] can be described thus: qHTS assay to identify small molecule agonists of the peroxisome proliferator-activated receptor delta (PPARd) signaling pathway - cell viability counter screen (AID 743211). Note: nearly all actives have a fitted effect of over 55% in size. A digest of the protocol: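 Multiplexed format: after the 2 h room-temperature LiveBLAzer B/G FRET step, CellTiter-Glo was added to the same wells. Luminescence after 30 min gave cell viability; compound exposure was 17 h at 37C.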

In assay [9] the target is Peroxisome proliferator-activated receptor delta (Homo sapiens) (UniProt Q03181). In words: qHTS assay to identify small molecule agonists of the peroxisome proliferator-activated receptor delta (PPARd) signaling pathway (AID 743212; calls by dose curve). The essentials:
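Quantitative high-throughput agonist screen in a HEK293H beta-lactamase reporter line under UAS control. Compounds in DMSO, at 37 C. Fluorescence read after 2 h with FRET substrate at room temperature.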

Assay [10] in a line: qHTS assay to identify small molecule antagonists of the peroxisome proliferator-activated receptor delta (PPARd) signaling pathway - cell viability counter screen (AID 743213). Note: nearly all actives have a fitted effect of over 50% in size. A digest of the protocol: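 Luminescence from CellTiter-Glo, added after the bla read and incubated 30 min at room temperature, gives viability of HEK293H PPARd-bla cells exposed to compounds for 17 h at 37 C with 300 nM L165041.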

For assay [11], the target named is Bile acid receptor (Homo sapiens) (UniProt Q96RI1). In words: qHTS assay to identify small molecule antagonists of the farnesoid-X-receptor (FXR) signaling pathway (AID 743217; active = well fitted inhibition curve with a large enough effect in the signal ratio in the repeat runs, not every such curve was filed as active; the % refers to the signal ratio). A digest of the protocol: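 FXR-UAS-bla HEK 293T cells pre-incubated 5 h at 37 °C, then exposed to compounds with chenodeoxycholic acid (50 uM final) for 16 h at 37 °C. Beta-lactamase reporter read by LiveBLAzer B/G FRET substrate fluorescence after 2 h at room temperature.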
Chain of Bile acid receptor (Homo sapiens) (Q96RI1 whole entry, looked up): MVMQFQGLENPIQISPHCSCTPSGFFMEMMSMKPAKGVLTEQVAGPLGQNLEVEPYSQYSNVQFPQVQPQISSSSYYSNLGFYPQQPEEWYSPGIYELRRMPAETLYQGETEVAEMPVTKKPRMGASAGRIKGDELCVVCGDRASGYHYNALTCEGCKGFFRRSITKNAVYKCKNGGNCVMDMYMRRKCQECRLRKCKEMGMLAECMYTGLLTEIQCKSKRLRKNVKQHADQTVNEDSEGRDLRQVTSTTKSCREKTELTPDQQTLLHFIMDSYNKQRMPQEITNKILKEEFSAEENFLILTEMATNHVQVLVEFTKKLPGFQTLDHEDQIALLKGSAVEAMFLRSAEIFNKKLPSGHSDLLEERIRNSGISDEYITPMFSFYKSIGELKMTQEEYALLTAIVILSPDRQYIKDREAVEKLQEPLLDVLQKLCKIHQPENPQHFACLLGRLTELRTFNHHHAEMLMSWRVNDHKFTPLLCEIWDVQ

A short description of assay [12]: qHTS assay to identify small molecule agonists of the farnesoid-X-receptor (FXR) signaling pathway - cell viability counter screen (AID 743218). Note: nearly all actives have a fitted effect of over 45% in size. A digest of the protocol: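 FXR-UAS-bla HEK 293T cells, plated 5 h at 37 C, were exposed to compounds for 16 h at 37 C. CellTiter-Glo was then added to the same wells as the bla readout; luminescence read after 30 min at room temperature.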

Assay [13] addresses Bile acid receptor (Homo sapiens) (UniProt Q96RI1). In words: qHTS assay to identify small molecule agonists of the farnesoid-X-receptor (FXR) signaling pathway (AID 743220; active = well fitted activation curve with a large enough effect in the signal ratio in the repeat runs, not every such curve was filed as active; the % refers to the signal ratio). The essentials:
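Beta-lactamase reporter under UAS control in GeneBLAzer FXR HEK 293T cells (5000/well) measured with LiveBLAzer FRET substrate after 2 h at room temperature. Compound exposure lasted 16 h at 37C.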

Assay [14] addresses Vitamin D3 receptor (Homo sapiens) (UniProt P11473). In words: qHTS assay to identify small molecule agonists of the vitamin D receptor (VDR) signaling pathway (AID 743222; calls by dose curve). The essentials: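 VDR-bla cells were plated 4 h at 37C/5% CO2, then exposed to compounds in DMSO for 16 h. After LiveBLAzer B/G FRET substrate addition and 2 h at room temperature, beta-lactamase reporter fluorescence was read.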

The target is the same in assay [15]. In words: qHTS assay to identify small molecule antagonists of the vitamin D receptor (VDR) signaling pathway (AID 743223; active = well fitted inhibition curve with a large enough effect in the signal ratio in the repeat runs, not every such curve was filed as active; the % refers to the signal ratio). A digest of the protocol: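 After VDR-bla cells are plated and left 4 h at 37C, DMSO-dissolved compounds and 3 nM (final) calcitriol agonist are added. Incubation continues 16 h at 37C; FRET beta-lactamase substrate then develops 2 h at room temperature.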

In assay [16] the target is Peroxisome proliferator-activated receptor delta (Homo sapiens) (UniProt Q03181). Briefly: qHTS assay to identify small molecule antagonists of the peroxisome proliferator-activated receptor delta (PPARd) signaling pathway (AID 743215; active = well fitted inhibition curve with a large enough effect in the signal ratio in the repeat runs, not every such curve was filed as active; the % refers to the signal ratio;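 note: cells stimulated with agonist L165041 at 300 nM final during compound exposure; series mostly up to about 62 µM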). The essentials:
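PPARd UAS-bla HEK293H cells were pre-incubated 5 h at 37 C, then given test compounds in DMSO plus agonist L165041 (300 nM final). After 17 h at 37 C, beta-lactamase FRET substrate was added; fluorescence read after 2 h at room temperature.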

Assay [17] is described as follows: qHTS assay to identify small molecule antagonists of the farnesoid-X-receptor (FXR) signaling pathway - cell viability counter screen (AID 743221; active = well fitted cell-killing curve with a large enough effect in the repeat runs, not every such curve was filed as active; note: nearly all actives have a fitted effect of over 50% in size). A digest of the protocol:
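CellTiter-Glo, 30 min RT, luminescence; same wells as the LiveBLAzer FRET read. Cells: FXR-UAS-bla HEK 293T. Treatment: compound with chenodeoxycholic acid 50 uM final, 16 h at 37 C.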

Assay [18] in a line: qHTS assay for small molecule agonists of the antioxidant response element (ARE) signaling pathway (AID 743202; active = well fitted activation curve with a large enough effect in the signal ratio in the repeat runs, not every such curve was filed as active; the % refers to the signal ratio; note: potency is the fitted concentration of half-maximal effect). A digest of the protocol: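 Agonist mode reporter screen: HepG2 cells with ARE-controlled beta-lactamase are incubated with test compounds for 16 h at 37 C, and beta-lactamase activity is measured as fluorescence of cleaved B/G FRET substrate.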
Assay [19] can be described thus: qHTS assay for small molecule activators of the heat shock response signaling pathway - cell viability counter screen (AID 743209). Note: nearly all actives have a fitted effect of over 50% in size. The essentials: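 CellSensor HSE-bla HeLa cells, plated overnight at 37 C/5% CO2, were exposed to compounds in DMSO for 5 h at 37 C. Viability was then read in the same wells by CellTiter-Glo luminescence after 30 min at room temperature.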

Results filed as inconclusive are left out. Calls of active or inactive are those of the source. Unless noted, calls come from the whole dose curve; as a rule, active = well fitted curve in the direction sought with a large enough effect in the repeat runs; inconclusive = weak or mixed curves; inactive = no such curve, though single readings can be large; an effect the other way counts as inactive or inconclusive.

Chain of Peroxisome proliferator-activated receptor gamma (Homo sapiens) (P37231 whole entry, looked up): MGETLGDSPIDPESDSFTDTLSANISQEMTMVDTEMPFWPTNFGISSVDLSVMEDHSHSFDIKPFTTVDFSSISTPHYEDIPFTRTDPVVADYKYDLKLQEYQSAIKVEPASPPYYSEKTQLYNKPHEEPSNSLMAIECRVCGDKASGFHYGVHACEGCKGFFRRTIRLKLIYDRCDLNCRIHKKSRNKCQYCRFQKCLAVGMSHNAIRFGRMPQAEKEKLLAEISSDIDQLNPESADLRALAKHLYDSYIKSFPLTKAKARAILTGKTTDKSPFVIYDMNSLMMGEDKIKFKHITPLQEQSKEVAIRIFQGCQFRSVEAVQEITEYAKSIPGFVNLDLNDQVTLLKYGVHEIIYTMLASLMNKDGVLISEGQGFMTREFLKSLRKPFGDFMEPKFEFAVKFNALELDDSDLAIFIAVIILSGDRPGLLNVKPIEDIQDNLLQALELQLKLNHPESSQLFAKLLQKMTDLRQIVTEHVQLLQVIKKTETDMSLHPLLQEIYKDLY
Chain of Peroxisome proliferator-activated receptor delta (Homo sapiens) (Q03181 whole entry, looked up): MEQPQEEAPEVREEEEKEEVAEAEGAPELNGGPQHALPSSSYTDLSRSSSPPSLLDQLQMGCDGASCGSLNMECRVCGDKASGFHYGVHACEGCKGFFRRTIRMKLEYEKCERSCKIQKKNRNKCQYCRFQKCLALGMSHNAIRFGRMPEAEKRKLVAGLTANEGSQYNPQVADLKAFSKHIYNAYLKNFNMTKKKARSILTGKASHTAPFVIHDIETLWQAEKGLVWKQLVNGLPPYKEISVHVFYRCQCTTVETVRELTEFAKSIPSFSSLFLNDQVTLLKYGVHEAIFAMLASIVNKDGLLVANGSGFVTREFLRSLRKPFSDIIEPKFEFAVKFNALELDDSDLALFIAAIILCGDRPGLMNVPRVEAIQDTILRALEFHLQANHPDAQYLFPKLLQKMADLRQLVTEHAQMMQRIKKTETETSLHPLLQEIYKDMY
Chain of Vitamin D3 receptor (Homo sapiens) (P11473 whole entry, looked up): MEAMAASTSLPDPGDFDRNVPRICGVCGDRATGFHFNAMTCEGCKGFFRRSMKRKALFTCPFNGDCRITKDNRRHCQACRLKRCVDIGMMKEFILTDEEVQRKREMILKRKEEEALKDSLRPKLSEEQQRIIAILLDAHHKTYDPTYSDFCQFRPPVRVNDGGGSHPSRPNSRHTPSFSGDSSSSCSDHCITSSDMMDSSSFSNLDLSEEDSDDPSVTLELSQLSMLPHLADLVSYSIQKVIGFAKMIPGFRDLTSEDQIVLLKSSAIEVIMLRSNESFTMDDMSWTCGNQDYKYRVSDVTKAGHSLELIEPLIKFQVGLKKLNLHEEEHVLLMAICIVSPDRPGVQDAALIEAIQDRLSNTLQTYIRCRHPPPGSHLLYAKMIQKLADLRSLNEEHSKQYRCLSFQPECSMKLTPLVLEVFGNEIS

Turning to `COCc1cnc(C2=NC(C)(C(C)C)C(=O)N2)c(C(=O)O)c1` (stereo not given), the Potency result in assay [1], in assay [2], in assay [3], in assay [4], in assay [5] and in assay [6] was “inactive” in each case. Further, the Potency entry in [7], in assay [8], in [10], in assay [11], in assay [12] and in [15] was “inactive” throughout. In addition, the call in [9], in assay [13] and in [14] was inactive.

On to `CCOP(=S)(S)OCC`, for which the Potency entry in assay [1], in assay [2], in assay [3], in assay [4], in [5] and in assay [6] was “inactive” in each case. Further, the Potency entry in [8], in assay [10], in [16], in [11], in [12] and in assay [17] was “inactive” each time. Moreover, in [15], the Potency entry is “inactive”. Further, the outcome in assay [13] and in assay [14] was inactive.

For `CC(Cl)C(=O)O` (stereo not given), the Potency result in assay [1], in assay [2], in [3], in assay [4], in assay [5] and in assay [18] was “inactive” in each case. In addition, the Potency result in [19], in assay [7] and in [8] was “inactive” each time. In [14], the compound was called inactive.

For `O=C(O)C(F)(F)C(F)(F)C(F)(F)C(F)(F)C(F)(F)C(F)(F)C(F)(F)C(F)(F)F`, the Potency result in assay [1], in assay [2], in assay [5], in [19], in [8] and in assay [10] was “inactive” each time. In addition, the Potency result in assay [17] was “inactive”. Further, the Potency in assay [18] was 6.86 µM (active); in assay [6] it was 61.1 µM (active). In addition, the outcome in assay [13] and in assay [14] was inactive.

As for `C=C(Cl)Cl`, the Potency result in assay [1], in assay [2], in [3], in assay [5], in assay [18] and in assay [6] was “inactive” each time. Also, the Potency result in [19], in assay [7], in [8], in assay [10], in assay [16] and in assay [12] was “inactive” each time. Moreover, the Potency entry in [17] was “inactive”. In addition, the result in assay [9] was inactive.

With `N#CC(C#N)=C(C#N)C#N`, the Potency result in assay [1], in assay [2], in assay [4], in assay [5], in assay [6] and in [19] was “inactive” each time. Besides, the Potency result in [7], in assay [16] and in [12] was “inactive” each time. Besides, the Potency in [18] is 7.17 µM (active). For the same compound, the result in [9] and in assay [14] was inactive.

Consider `O=S(=O)(c1ccccc1)c1ccccc1`, for which the Potency entry in [1], in assay [2], in assay [3], in assay [4], in assay [5] and in [6] was “inactive” in each case. In addition, the Potency entry in assay [7], in assay [8], in assay [16], in assay [11], in [12] and in [17] was “inactive” throughout. Besides, the compound was called inactive in assay [9] and in assay [14].

In the case of `CCCN(CCOc1c(Cl)cc(Cl)cc1Cl)C(=O)n1ccnc1`, the Potency entry in assay [1], in assay [2], in assay [3], in [5], in [19] and in assay [7] was “inactive” each time. Besides, the Potency result in [8], in [10], in assay [16] and in assay [12] was “inactive” in each case. Moreover, the compound was classed as inactive in assay [9] and in assay [13].

As for `COc1ccccc1N1CCNCC1`, the Potency result in [1], in assay [2], in [3], in assay [4], in [5] and in [18] was “inactive” in each case. The Potency entry in assay [6], in [19], in assay [7], in assay [8], in assay [16] and in [12] was “inactive” in each case. The Potency entry in assay [17] and in assay [15] was “inactive” in each case. Moreover, the outcome in assay [9], in assay [13] and in [14] was inactive.
